Test systems include NCI-H23 lung; NCI-H226 lung; HOP-62 NSCLC; NCI-H460 lung; NCI-H522 lung; A549/ATCC NSCLC; 786-0 renal; COLO 205 colon; DU-145 prostate; K-562 leukemia; MALME-3M melanoma; MDA-MB-231 breast; RXF 393 renal; SF-268 CNS; SF-295 CNS; SF-539 CNS; UACC-257 melanoma; M14 melanoma.
What all share (assay): NCI-60 one-dose screen, 48 h (100 = growth as untreated, 0 = no growth, -100 = all killed)
Common to all, as to conditions: 10 µM

SMILES strings stand for the structures. The panel holds about 83,000 compounds, 20% with a hit somewhere; the sample as a whole holds those more often.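 For each line, cells grew in 96-well plates with the test compound present at a single concentration for 48 hours.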 A number with no mark means an inactive call. Calls of active or inactive are those of the source. How the source made its calls: active means growth percent below 10; inactive means the rest.

For `COc1cc(C2C(C#N)=C(N)Oc3cc(O)ccc32)cc(OC)c1OC` (stereo unspecified), the growth was 30.7% in the test on NCI-H23 lung; 68.4% in the test on NCI-H226 lung; 53.2% with HOP-62 NSCLC; 9.65% (active) in the test on NCI-H460 lung; 1.54% (active) in the test with NCI-H522 lung; 21.4% with A549/ATCC NSCLC. In addition, the growth with 786-0 renal is 40.6%; in the test on COLO 205 colon, 8.35% (active); in the test on DU-145 prostate, 11.1%; in the test on K-562 leukemia, 9.12% (active); with MALME-3M melanoma, 43.5%; in the test with MDA-MB-231 breast, 36.1%. Besides, the growth with RXF 393 renal is -9.12% (active); in the test with SF-268 CNS, 50.4%; in the test on SF-295 CNS, 0.55% (active); in the test on SF-539 CNS, 4.64% (active); in the test with UACC-257 melanoma, 64.2%; in the test with M14 melanoma, -15.6% (active).

In the case of `Cn1cnc([N+](=O)[O-])c1/C=C1\Oc2ccc(Br)cc2C1=O`, the growth with NCI-H23 lung is 93%; in the test on NCI-H226 lung, 101%; in the test with HOP-62 NSCLC, 100%; in the test on NCI-H460 lung it was 97.3%; with NCI-H522 lung, 52.7%; in the test with A549/ATCC NSCLC, 104%. The growth with 786-0 renal is 91.4%; with COLO 205 colon it was 98%; with DU-145 prostate, 91.9%; in the test with K-562 leukemia, 67.1%; in the test with MALME-3M melanoma, 96.2%; in the test with MDA-MB-231 breast, 91.8%. Moreover, the growth was 102% with RXF 393 renal; 90% in the test with SF-268 CNS; 87.6% in the test with SF-295 CNS; 104% in the test with SF-539 CNS; 84.8% in the test with UACC-257 melanoma; 95.4% in the test on M14 melanoma.

For `COc1cc(-c2nn(-c3cccc(NC(=O)CCNc4ccc(N5CCOCC5)cc4)c3)cc2-c2ccncc2)ccc1Cl`, the growth is 13.2% in the test with NCI-H23 lung; 25.9% with NCI-H226 lung; 27.1% in the test with HOP-62 NSCLC; 4.77% (active) in the test with NCI-H460 lung; 11.9% in the test with NCI-H522 lung; 17.5% with A549/ATCC NSCLC. The growth in the test on 786-0 renal is 19.1%; with COLO 205 colon, 1.38% (active); with DU-145 prostate, 29.2%; in the test with K-562 leukemia it was 11.2%; in the test on MALME-3M melanoma, 21.9%; in the test with MDA-MB-231 breast it was -9.17% (active). The growth in the test with RXF 393 renal is 20.9%; in the test on SF-268 CNS it was 31.8%; with SF-295 CNS it was 13.4%; in the test on SF-539 CNS, 29.1%; in the test with UACC-257 melanoma, 20.1%; in the test on M14 melanoma, 2.71% (active).

As for `COc1cccc2ccc(CC(O)(c3ccccc3)c3ccccc3)nc12`, the growth in the test with NCI-H23 lung was 89.6%; with NCI-H226 lung it was 71.2%; in the test with HOP-62 NSCLC, 86.8%; in the test with NCI-H460 lung it was 90.8%; in the test with NCI-H522 lung, 93.5%; with A549/ATCC NSCLC, 95.5%. Moreover, the growth is 96.7% with 786-0 renal; 95.4% with COLO 205 colon; 98.1% in the test on DU-145 prostate; 91.9% with K-562 leukemia; 101% in the test with MALME-3M melanoma; 85% in the test on MDA-MB-231 breast. Also, the growth in the test on RXF 393 renal was 108%; in the test on SF-268 CNS, 93.7%; with SF-295 CNS, 86.4%; in the test with SF-539 CNS, 103%; with UACC-257 melanoma, 95.5%; in the test with M14 melanoma it was 94.3%.

Consider `Cc1c[nH]c(=O)n(Cc2nnc(CCC(=O)c3nc4ccccc4[nH]3)o2)c1=O`, for which the growth in the test with NCI-H23 lung is 36.9%; with NCI-H226 lung, 31.7%; in the test with HOP-62 NSCLC, 17.7%; in the test on NCI-H460 lung, 9.27% (active); with NCI-H522 lung, 12.7%; in the test on A549/ATCC NSCLC, 21.1%. Further, the growth in the test on 786-0 renal was 28.7%; in the test with COLO 205 colon, -32.7% (active); in the test on DU-145 prostate it was -35.3% (active); in the test on K-562 leukemia, 10.4%; with MALME-3M melanoma, 47.8%; in the test on MDA-MB-231 breast, 26.1%. Besides, the growth was -7.83% (active) in the test on RXF 393 renal; 36.6% with SF-268 CNS; 21.5% with SF-295 CNS; -15.2% (active) with SF-539 CNS; 81.4% in the test with UACC-257 melanoma; -16.7% (active) in the test on M14 melanoma.

In the case of `CCOC(=O)c1cc(C(=O)c2cc(OC)cc(OC)c2)n2nc(C)ccc12`, the growth in the test with NCI-H23 lung was 37.2%; with NCI-H226 lung, 78.6%; with HOP-62 NSCLC it was 48.4%; in the test with NCI-H460 lung, 10.8%; in the test on NCI-H522 lung it was -10.9% (active); in the test with A549/ATCC NSCLC, 26.9%. Besides, the growth was 34.4% with 786-0 renal; -11.5% (active) in the test on COLO 205 colon; 21.9% in the test on DU-145 prostate; 10.3% in the test on K-562 leukemia; 74.3% in the test on MALME-3M melanoma; 52.6% with MDA-MB-231 breast. The growth was 13.6% in the test on RXF 393 renal; 62.4% with SF-268 CNS; 23.9% in the test on SF-295 CNS; 3.84% (active) in the test on SF-539 CNS; 59.5% in the test on UACC-257 melanoma; 11.4% in the test with M14 melanoma.

As to `O=C1CSC(=S)N1/N=C/c1ccc(Cl)s1`, the growth in the test on NCI-H23 lung was 90.3%; in the test on NCI-H226 lung, 106%; in the test with HOP-62 NSCLC, 95.4%; with NCI-H460 lung, 107%; in the test on NCI-H522 lung, 96.2%; in the test with A549/ATCC NSCLC it was 103%. In addition, the growth in the test on 786-0 renal is 102%; in the test on COLO 205 colon, 107%; in the test with DU-145 prostate, 109%; in the test with K-562 leukemia, 105%; in the test on MALME-3M melanoma it was 103%; with MDA-MB-231 breast it was 99.4%. Further, the growth in the test with RXF 393 renal is 108%; with SF-268 CNS, 91.9%; in the test with SF-295 CNS it was 100%; in the test on SF-539 CNS it was 95.1%; in the test with UACC-257 melanoma it was 110%; in the test on M14 melanoma it was 107%.

Take `COc1ccc(-c2cc(-c3ccc(OC)c(OC)c3)nc(SCCCC(=O)NO)n2)cc1`: the growth was -26.8% (active) with NCI-H23 lung; -15.3% (active) in the test with NCI-H226 lung; -13.3% (active) in the test with HOP-62 NSCLC; -4.97% (active) in the test on NCI-H460 lung; 2.7% (active) in the test on NCI-H522 lung; -0.0794% (active) in the test with A549/ATCC NSCLC. Also, the growth was -20.8% (active) with 786-0 renal; -12.4% (active) with COLO 205 colon; -2.45% (active) in the test with DU-145 prostate; 7.32% (active) in the test on K-562 leukemia; -6.87% (active) in the test on MALME-3M melanoma; -10% (active) in the test on MDA-MB-231 breast. The growth in the test with RXF 393 renal was -46.6% (active); in the test on SF-268 CNS, 2.03% (active); in the test with SF-295 CNS, -36.8% (active); in the test on SF-539 CNS it was 1.28% (active); in the test with UACC-257 melanoma it was 9.39% (active); with M14 melanoma, -41.5% (active).

Turning to `COc1cc(C(=O)N2CCN(c3cc4c(cc3F)c(=O)c(C(=O)NO)cn4C3CC3)CC2)cc(OC)c1OC`, the growth with NCI-H23 lung is 94.9%; in the test on NCI-H226 lung, 95.1%; with HOP-62 NSCLC, 97%; in the test with NCI-H460 lung it was 105%; in the test with NCI-H522 lung it was 87.4%; with A549/ATCC NSCLC it was 99%. In addition, the growth was 93.6% with 786-0 renal; 104% with COLO 205 colon; 104% in the test on DU-145 prostate; 103% in the test with K-562 leukemia; 105% with MALME-3M melanoma; 98.8% in the test on MDA-MB-231 breast. In addition, the growth in the test with RXF 393 renal is 104%; in the test on SF-268 CNS, 98%; with SF-295 CNS, 103%; in the test on SF-539 CNS it was 101%; with M14 melanoma, 103%.

Values taken from PubChem BioAssay (NCI).
